PubChem BioAssay (Tox21)
Inconclusive results are not listed. Where a call stands in place of a potency, no number is given. A number with no mark means an inactive call. Activity calls are given as the source filed them. Unless noted, calls follow the shape of the full dose curve.

Columns and labels:
[1] = qHTS assay to identify small molecule antagonists of the vitamin D receptor (VDR) signaling pathway - cell viability counter screen (AID 743225; active = well fitted curve in the direction sought with a large enough effect in the repeat runs; an effect the other way counts as inactive or inconclusive; also: nearly all actives have a fitted effect of over 50% in size; also: potency is read from the fitted curve at half-maximal effect)
Method in brief: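 In this counter screen, VDR-bla HEK 293T cells receive test compound plus 3 nM final calcitriol for 16 h at 37C. Room-temperature steps of 2 h with the beta-lactamase substrate, then 30 min with CellTiter-Glo, precede the luminescence read.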

[2] = qHTS assay to identify small molecule agonists of the NFkB signaling pathway (AID 1159509; active = well fitted curve in the direction sought with a large enough effect in the signal ratio in the repeat runs, not every such curve was filed as active; the % refers to the signal ratio; also: series mostly up to about 61 µM)
Method in brief: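 Agonist activity was read as beta-lactamase-driven FRET change (460 and 530 nm emission, 405 nm excitation) following 1.5 hr substrate loading at room temperature. Beforehand, ME-180 NFkB-bla reporter cells were treated with compounds for 5 hr at 37 C.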

[3] = qHTS assay to identify small molecule agonists of the NFkB signaling pathway - cell viability counter screen (AID 1159515); also: series mostly up to about 61 µM; nearly all actives have a fitted effect of over 55% in size
Method in brief: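 Counter screen run alongside the NFkB-bla agonist assay: ME-180 reporter cells exposed to compounds for 5 hr, then lysed with CellTiter-Glo in the same wells. Luminescence, read after 30 min, reflects viable cells.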

[4] = qHTS assay to identify small molecule agonists of the endoplasmic reticulum stress response signaling pathway (AID 1159516; active = well fitted activation curve with a large enough effect in the signal ratio in the repeat runs, not every such curve was filed as active; the % refers to the signal ratio)
Method in brief: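 For this screen, HeLa cells stably carrying beta-lactamase under the ER stress response element received test compounds, positive controls or DMSO for 5 hr at 37 C; B/G FRET substrate was then added and dual-wavelength emission recorded.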

[5] = qHTS assay to identify small molecule agonists of the endoplasmic reticulum stress response signaling pathway - cell viability counter screen (AID 1159517); also: series mostly up to about 61 µM; nearly all actives have a fitted effect of over 50% in size
Method in brief: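 Cpd-treated ESRE-bla HeLa (5 hr, 37 C) → LiveBLAzer 2 hr RT → CellTiter-Glo 30 min RT → luminescence.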

[6] = qHTS assay to identify small molecule antagonists of the retinoid-related orphan receptor gamma (ROR-gamma) signaling pathway - cell viability counter screen (AID 1159520; active = well fitted curve in the direction sought with a large enough effect in the repeat runs; an effect the other way counts as inactive or inconclusive; also: nearly all actives have a fitted effect of over 50% in size; also: potency is read from the fitted curve at half-maximal effect)
Method in brief: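 Tet-on ROR gamma CHO cells (1,000/well) were plated 4 hr, given compounds in DMSO for 2 hr at 37 C, then induced with 1 uM final doxycycline for 16 hr. Viability was read as ATP by CellTiter-Glo luminescence after 30 min.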

[7] = qHTS assay to identify small molecule agonists of the AP-1 signaling pathway - cell viability counter screen (AID 1159525); also: nearly all actives have a fitted effect of over 55% in size
Method in brief: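 Each titration point was normalised to DMSO and tetra n-octyl ammonium bromide controls. The read was Cell Titer Glo luminescence after 30 min at RT, following 5 h compound exposure of ME-180 AP-1-bla cells at 37 °C.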

[8] = qHTS assay to identify small molecule agonists of the AP-1 signaling pathway (AID 1159526)
[9] = target: Retinoic acid receptor RXR-alpha (Homo sapiens) (UniProt P19793); test: qHTS assay to identify small molecule agonists of the RXR signaling pathway (AID 1159527); also: nearly all actives have a fitted effect of over 35% in size
Method in brief: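 Fluorescence ratio readout (460 vs 530 nm) from GeneBLAzer RXR-alpha HEK 293T cells after 16 hr compound treatment; cells seeded 5 hr beforehand in low-serum, charcoal-stripped medium.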

[10] = qHTS assay to identify small molecule antagonists of the retinoid acid receptor (RAR) signaling pathway - cell viability counter screen (AID 1159551; active = well fitted curve in the direction sought with a large enough effect in the repeat runs; an effect the other way counts as inactive or inconclusive; also: nearly all actives have a fitted effect of over 35% in size)
Method in brief: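 Measured by luminescent ATP detection, viability reflects C3RL4 cells treated 6 h at 37 C with test chemicals in the presence of 1 uM (final) retinol.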

[11] = qHTS assay to identify small molecule antagonists of the retinoic acid receptor (RAR) signaling pathway (AID 1159552; active = well fitted curve in the direction sought with a large enough effect in the repeat runs; an effect the other way counts as inactive or inconclusive; also: nearly all actives have a fitted effect of over 50% in size)
Method in brief: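 Using a RARE-driven luciferase construct in C3RL4 cells, retinol at 1 uM final provided the agonist stimulus while compounds were co-applied. After 6 hours at 37 C, luminescence was recorded to flag inhibitors of retinol signaling.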

[12] = qHTS assay to identify small molecule agonists of the retinoic acid receptor (RAR) signaling pathway (AID 1159553; active = well fitted curve in the direction sought with a large enough effect in the repeat runs; an effect the other way counts as inactive or inconclusive; also: potency is read from the fitted curve at half-maximal effect)
Method in brief: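 6 hr compound exposure (DMSO vehicle) of overnight-plated C3RL4 RARE-luc cells at 37 C; luminescence quantified after 30 min RT with luciferase reagent.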

[13] = qHTS assay to identify small molecule agonists of the RXR signaling pathway - cell viability counter screen (AID 1159529; active = well fitted curve in the direction sought with a large enough effect in the repeat runs; an effect the other way counts as inactive or inconclusive; also: nearly all actives have a fitted effect of over 50% in size; also: potency is read from the fitted curve at half-maximal effect)
Method in brief: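 Viability read-out for the RXR-alpha agonist qHTS: luminescent CellTiter-Glo signal after 30 min at RT. HEK 293T bla reporter cells, 2% charcoal-stripped FBS, 16 hr compound incubation; tetraoctyl ammonium bromide as cytotoxic control.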

[14] = qHTS assay to identify small molecule antagonists of the estrogen related receptor (ERR) signaling pathway - cell viability counter screen (AID 1224818; active = well fitted curve in the direction sought with a large enough effect in the repeat runs; an effect the other way counts as inactive or inconclusive; also: series mostly up to about 46 µM)
Method in brief: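 Compounds dissolved in DMSO were applied to ERR cells seeded at 2,000 per well 6 h earlier. Cell viability followed 17.5 h later via 30-min CellTiter-Fluor fluorescence.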

[15] = qHTS assay to identify small molecule antagonists of the estrogen related receptor signaling pathway with the pleiotropic PPARgamma coactivator (PGC) cell viability counter screen (AID 1224822; active = well fitted curve in the direction sought with a large enough effect in the repeat runs; an effect the other way counts as inactive or inconclusive; also: series mostly up to about 46 µM)
Method in brief: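 Counter screen for cell viability: PGC/ERR cells, 6 h pre-incubation after plating, 17.5 h compound exposure at 37 C, fluorescence from CellTiter-Fluor after 30 min.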

Retinoic acid receptor RXR-alpha (Homo sapiens), sequence (P19793 whole entry, looked up): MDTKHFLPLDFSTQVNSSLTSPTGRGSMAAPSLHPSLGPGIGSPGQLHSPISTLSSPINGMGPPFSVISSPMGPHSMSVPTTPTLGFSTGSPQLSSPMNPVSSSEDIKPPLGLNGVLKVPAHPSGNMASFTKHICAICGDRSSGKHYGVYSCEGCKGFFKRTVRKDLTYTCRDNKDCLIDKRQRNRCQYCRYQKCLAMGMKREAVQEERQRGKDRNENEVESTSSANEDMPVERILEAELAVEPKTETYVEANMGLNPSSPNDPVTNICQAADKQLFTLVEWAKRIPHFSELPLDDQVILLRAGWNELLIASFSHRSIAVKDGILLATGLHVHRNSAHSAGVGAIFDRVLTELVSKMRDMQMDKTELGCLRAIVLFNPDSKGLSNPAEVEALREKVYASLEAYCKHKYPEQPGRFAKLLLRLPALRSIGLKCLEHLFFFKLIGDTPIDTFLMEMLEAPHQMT

Row | Compound | Potency [1] | outcome [2] | outcome [3] | outcome [4] | outcome [5] | Potency [6] | outcome [7] | outcome [8] | Potency [9] | Potency [10] | Potency [11] | Potency [12] | Potency [13] | outcome [14] | outcome [15]
1 | C[C@@H]1C[C@H]2[C@@H]3CCC4=CC(=O)C=C[C@]4(C)[C@@]3(F)[C@@H](O)C[C@]2(C)[C@H]1C(=O)CO | inactive | inactive | inactive | inactive | inactive | inactive | inactive | inactive | inactive | inactive | inactive | inactive | – | – | –
2 | CCCCCCCC/C=C\CCCCCCCC(=O)OC(CO)CO | – | inactive | inactive | inactive | inactive | inactive | inactive | inactive | inactive | inactive | – | inactive | inactive | – | –
3 | Nc1nc(Cl)nc2c1ncn2[C@@H]1O[C@H](CO)[C@@H](O)[C@@H]1F | inactive | inactive | inactive | inactive | inactive | inactive | inactive | inactive | inactive | inactive | – | inactive | inactive | – | –
4 | CN1CCN(CCCN2c3ccccc3Sc3ccc(S(=O)(=O)N(C)C)cc32)CC1 | 23.9 µM (active) | inactive | inactive | inactive | inactive | inactive | inactive | inactive | inactive | inactive | – | – | – | – | –
5 | Oc1cc(O)c(Cl)cc1Cl | – | inactive | inactive | inactive | inactive | inactive | inactive | inactive | inactive | inactive | – | – | inactive | – | –
6 | CCCOC(=O)c1ccc(C(=O)OCCC)nc1 | inactive | inactive | inactive | inactive | inactive | inactive | inactive | inactive | – | inactive | inactive | 68.6 µM (active) | inactive | – | –
7 | Cc1ccccc1N1C(=O)c2cc(S(N)(=O)=O)c(Cl)cc2NC1C (stereo not given) | – | inactive | inactive | inactive | inactive | inactive | inactive | inactive | inactive | inactive | – | – | – | inactive | inactive
8 | O=S1OCCO1 | – | inactive | inactive | inactive | inactive | inactive | inactive | inactive | inactive | inactive | – | – | inactive | – | –
9 | O=[N+]([O-])c1cccc(S(=O)(=O)NCCNS(=O)(=O)c2cccc([N+](=O)[O-])c2)c1 | inactive | inactive | inactive | inactive | inactive | inactive | inactive | inactive | inactive | inactive | – | – | – | – | –
10 | O=C(O)C(Cc1cc(I)c(O)c(I)c1)c1ccccc1 (stereo not given) | inactive | inactive | inactive | inactive | inactive | inactive | inactive | inactive | inactive | inactive | inactive | inactive | – | – | –
11 | CC(=O)Nc1ccc(N)cc1 | – | inactive | inactive | inactive | inactive | inactive | inactive | inactive | – | inactive | – | inactive | inactive | – | –
12 | O=C(O)c1ccccc1NCCc1ccccc1 | inactive | inactive | inactive | inactive | inactive | inactive | inactive | inactive | – | inactive | – | 23.7 µM (active) | inactive | – | –
13 | O=C(O)c1cccc(O)c1 | inactive | inactive | inactive | inactive | inactive | inactive | inactive | inactive | – | inactive | inactive | inactive | inactive | – | –
14 | CCC(=O)Oc1ccc(/C(CC)=C(\CC)c2ccc(OC(=O)CC)cc2)cc1 | inactive | inactive | inactive | inactive | inactive | inactive | inactive | inactive | – | inactive | inactive | – | 54.9 µM (active) | – | –
15 | O=C(CCCCCCC(=O)Nc1ccccc1)NO | – | inactive | inactive | inactive | inactive | 7.5 µM (active) | inactive | inactive | inactive | inactive | – | – | – | – | –
16 | O=C(C(=O)c1ccccc1)c1ccccc1 | inactive | inactive | inactive | inactive | inactive | inactive | inactive | inactive | inactive | inactive | – | – | – | – | –
17 | CCCOc1ccc(S(=O)(=O)N2CCN(CC)CC2)cc1-c1nc2c(CC)n(Cc3ccccn3)nc2c(=O)[nH]1 | – | inactive | inactive | inactive | inactive | inactive | inactive | inactive | – | inactive | inactive | inactive | inactive | – | –
18 | ON(Cc1ccccc1)Cc1ccccc1 | – | inactive | inactive | inactive | inactive | inactive | inactive | inactive | – | inactive | – | inactive | inactive | – | –
19 | CC(C)(C)C(=O)C(Oc1ccc(Cl)cc1)n1ccnc1 (stereo not given) | – | inactive | inactive | inactive | inactive | inactive | inactive | inactive | inactive | inactive | inactive | – | inactive | – | –
20 | C=CC(C)=CCC=C(C)C | inactive | inactive | inactive | inactive | inactive | inactive | inactive | inactive | inactive | inactive | – | – | – | – | –
